# DAX1 inh-1 – inhibitors of human orphan nuclear receptor DAX1 (NR0B1). HEK293 Gal4-DAX1 luciferase reporter, luminescence. inhibition, % at 6.75 µM. hit rate 0.99% among 340,000;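 active means inhibition above the mean over all tested compounds plus 3 SD, cut at about 4.2% in these data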;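 further: 0% = DAX1-transfected cells with DMSO and 100% = empty-vector control cells with DMSO; inhibition shows as a rise in luminescence from relieved DAX1 repression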
# Target sequence (P51843 207-470 limits assumed): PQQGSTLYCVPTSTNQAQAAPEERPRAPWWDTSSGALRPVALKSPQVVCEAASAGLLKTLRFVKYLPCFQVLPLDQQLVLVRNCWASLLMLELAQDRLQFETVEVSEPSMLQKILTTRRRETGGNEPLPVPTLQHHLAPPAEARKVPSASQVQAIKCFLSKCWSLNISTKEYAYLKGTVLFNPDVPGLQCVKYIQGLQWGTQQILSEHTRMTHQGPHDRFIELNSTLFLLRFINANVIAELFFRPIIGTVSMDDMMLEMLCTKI
# ssDAF-12 act – S. stercoralis DAF-12 activation, primary screen. HEK293 ssDAF-12/GRIP1 lit1-tk-luc reporter, luminescence; % of 3 µM dafachronic acid response. activation, % at 6.8 µM. hit rate 1% among 370,000. AID 652126;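 active means activation above the mean over all tested compounds plus 3 SD, cut at about 0.9% in these data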;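 further: 0% = DMSO-only wells and 100% = 3 µM delta7-dafachronic acid wells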
# hgDAF12 agonist – hgDAF-12 agonism, primary luciferase screen. HEK293 GAL4-hgDAF12 UAS-luciferase reporter, agonist luminescence; normalized to butyrate control. AID 687014. activation, % at 6.8 µM. hit rate 1.8% among 370,000;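 active means activation above a cutoff set at the mean of all screened compounds plus 3 SD, cut at about 10% in these data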;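 further: 0% = DMSO wells and 100% = sodium butyrate wells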
# DAX1 inh-2 – blocks DAX1 repression of SF-1 activated StAR promoter; HEK293T StAR-luciferase reporter, SF-1/DAX-1 repression relief; inhibition, % at 6.8 µM; AID 652010; hit rate 1.1% among 370,000;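 active means inhibition above the mean over all tested compounds plus 3 SD, cut at about 3.6% in these data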;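 further: 0% = DAX-1 cells with DMSO and 100% = cells lacking DAX-1 with DMSO; higher inhibition means more luminescence from relief of DAX-1 repression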
# hcDAF12 agonist – H. contortus DAF-12 activation, primary screen | HEK293 hcDAF-12 lit1-tk-luc reporter, luminescence; 0% DMSO, 100% Δ7-dafachronic acid | activation, % at 6.8 µM | AID 652067 | hit rate 1.4% among 370,000;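 active means activation above the mean of all tested compounds plus 3 SD, cut at about 5.5% in these data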;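 further: 100% = response to 3 µM Δ7-dafachronic acid high control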
# The depositor's hits bear a star; x = not tested or not shown. Hits are enriched below; roughly 4.1% of the tested compounds scored in any of these assays.
SMILES,DAX1 inh-1,ssDAF-12 act,hgDAF12 agonist,DAX1 inh-2,hcDAF12 agonist
Cc1ccccc1NC(=O)COC(=O)c1ccccc1SCC(=O)N1CCCC1,4.3*,-1,1,0,-1
CCNC(=O)c1ccc(NC(=O)CC2SC(N3CCCC3)=NC2=O)cc1 (stereo unspecified),0,1.1*,0,0,2
COc1ccc(NC(=S)NC(=O)C2CCCCC2)cc1,2,-1,4,3.8*,1
CCOc1ccccc1NC(=O)Nc1ccc2c(c1)CCC2,1,-1,4,3.6*,-1
COc1ccc(CCC(=O)Nc2ncc(C)s2)cc1,1,2.2*,4,0,1
O=C(O)COc1ccc(Br)cc1/C=N\Nc1ccccn1,4.7*,x,x,x,x
O=C(CCCc1nc(-c2ccccc2)no1)NC1CCCCC1,-1,1.1*,0,-1,-3
COc1ccc(-n2c(SCC(N)=O)nnc2-c2ccco2)cc1,4.5*,1,5,1,4
CC(=O)N=C(N)Sc1nc2ccccc2[nH]1,1,0,11*,3,5.9*
COc1ccc2cc(CCOC3CCCCO3)ncc2c1 (stereo unspecified),2,0,9,2,6.5*
COCCN1C(=O)c2oc3cc(C)c(C)cc3c(=O)c2C1c1ccc(O)cc1 (stereo unspecified),2,-2,-1,0,-1
S=c1[nH]nc(-c2ccc3ccccc3n2)n1-c1ccccc1Cl,-1,0,-1,0,1
OCCOCCNc1ncnc2c1cnn2-c1ccccc1,0,0,8,1,0
O=C1COc2ccc(C(=O)COC(=O)c3ccc4ccccc4n3)cc2N1,1,0.9*,2,-1,4
COCC(C)NC(=S)Nc1ccccc1[N+](=O)[O-] (stereo unspecified),1,2.4*,-2,0,4
COc1ccc2[nH]c3c(c2c1)CCNC3=O,1,-2,11*,0,1
CCOC(=O)N1CCN(S(=O)(=O)c2ccc(C(=O)N(CCCN(C)C)c3nc4ccc(OC)cc4s3)cc2)CC1,-1,0,-1,3.6*,2
Cc1cc(C(=O)CN2C(=O)NC3(CCCCC3)C2=O)c(C)n1Cc1ccc2c(c1)OCO2,1,-1,8,0,-1
Cc1ccc(C(=O)Nc2ccc3ccccc3c2)cc1,-7,-1,-2,0,3
COC(=O)c1cc(S(=O)(=O)NCc2cccc(OC)c2)cn1C,5.3*,-1,2,0,1
Cc1nn(-c2ccccc2)c(C)c1/C=N\N1CCN(Cc2ccccc2Cl)CC1,x,-1,-1,-1,-4
O=P(O)(O)c1ccccc1OCCOCCOCCOCCOc1ccccc1P(=O)(O)O,4.4*,0,7,3,4
Cc1ccc(C(=O)Nc2ccccc2OC(F)F)cc1,-1,-1,11*,-1,0
O=C(N/N=C/c1c[nH]c2ccccc12)c1cccc(O)c1,2,0,10,1,4
CCOc1ccc(N(CC(=O)Nc2ccc(C)c(C)c2)S(C)(=O)=O)cc1,8.9*,0,8,1,4
SMILES,DAX1 inh-1,ssDAF-12 act,hgDAF12 agonist,DAX1 inh-2,hcDAF12 agonist
CCOc1ccccc1NC(=O)NNC(=O)CCn1nc(C)c([N+](=O)[O-])c1C,x,-1,0,1,-2
CC(C)N(Cc1ccccc1)C(=O)CN1C(=O)NC2(CCCC2)C1=O,-1,-1,-2,4.1*,-1
O=C(Oc1cccc2ccccc12)c1ccco1,0,-1,-2,0,6.0*
Cc1ccccc1Cn1cc(CN2[C@@H](C)COc3cc(Br)ccc3S2(=O)=O)nn1,x,-2,-1,-1,1
Cc1cc(N2CCOCC2)ccc1/C=C\[N+](=O)[O-],-1,16*,4,0,1
Cc1ccc(C(=O)Nc2cc([N+](=O)[O-])ccc2F)s1,5.8*,-1,0,0,-1
O=[N+]([O-])c1cc2c(ccc3occc32)o1,x,-1,-7,-4,-1
O=C(Nc1ccc(-c2nc3cccnc3s2)cc1)c1ccc(Cl)nc1,1,-1,4,1,0
O=C(CCSc1ccccc1Cl)Nc1cccc([N+](=O)[O-])c1,0,-1,11*,1,5
COc1ccc(-c2ccc(SCC(=O)NC3CCCC3)nn2)cc1,4.4*,-1,2,0,1
CCc1ccc(N(CC(=O)Nc2ccccc2C(=O)N2CCOCC2)S(C)(=O)=O)cc1,-1,1.5*,-1,-1,0
CCCCCNC(=O)C(=O)C1C(=O)Nc2ccccc21 (stereo unspecified),3,1,0,0,4
C/C(Cn1cnc([N+](=O)[O-])n1)=N\NC(=O)c1ccccc1O,1,-1,8,1,1
C=CCOc1ccc2c3c(c(=O)oc2c1)CCCC3,4.3*,-1,1,-1,-1
CN1CCN(c2ccc(Cl)cc2NC(=O)/C=C/c2ccc(F)cc2)CC1,5.7*,-2,-2,0,0
O=C(Cn1ncc(N2CCCC2)c(Cl)c1=O)c1ccc(Cl)cc1,4,1.6*,4,2,1
COC(=O)c1cc2c(c3c4cc(C)ccc4n(S(=O)(=O)c4ccccc4)c13)C(=O)N(Cc1ccc(C(F)(F)F)cc1)C2,x,-1,0,0,0
O=C(O)c1n[nH]c2c1CC(C1CCCCC1)CC2 (stereo unspecified),0,-1,0,0,-2
Oc1ccc(-c2nnc(SCC3CCCCC3)o2)cc1,1,0,11*,3,1
Clc1ccc(/C=N/NC(=Nc2ccccc2)c2ccccn2)c(Cl)c1,3,0,12*,3,6
CC(=O)N[C@@H]1C[C@@H]2O[C@H](CO)CC[C@@H]2O[C@@H]1CCc1ccc(C#CC2(O)CCCC2)cc1,x,-2,3,0,-1
O[C@@H]1[C@@H](O)[C@H](n2c3ccc(Cl)cc3c3ccc4c5cc(Cl)ccc5[nH]c4c32)OC[C@H]1O,x,-2,5,-1,1
CCCOc1ccc(C(=O)Nc2ccc(Cl)cn2)cc1,-1,0,10,3,5.8*
Cc1cccc(C(=O)NNC(=O)c2ccc(O)cc2)c1,2,-2,0,0,-3
Cc1cc(-c2nc3ncccc3o2)ccc1NC(=O)CC(C)C,-1,-1,2,3.9*,3
Cc1ccnc(NC(=O)c2cc3ccccc3oc2=O)c1,3,0,11*,3,2
CC(=O)N1CCCN(C(=O)c2ccc3nc(Cc4ccccc4F)oc3c2)CC1,2,-1,0,-1,-2
